Results from PubChem BioAssay AID1347434 (National Center for Advancing Translational Sciences (NCATS), 2020).
In all, about 1,200 compounds went through this assay and about 30 (2%) were called active. Roughly 23% stayed inconclusive and do not appear here. Calls follow the shape of the dose curve; as a rule, active = well fitted inhibition curve with a large enough effect; inconclusive = small, poorly fitted or top-dose-only effect; inactive = flat fitted curve, though single readings scatter. What follows is part of a selection rich in actives, with near analogues and random picks from the rest.

The compounds below were run against Single-stranded DNA cytosine deaminase (Homo sapiens) (UniProt Q9GZX7) (assay: Confirmatory qHTS assay for inhibitors of Activation Induced Cytidine Deaminase (AID): AID signals). Details: recombinant AID, FRET deamination/UDG coupled fluorescence, 4 h; series mostly up to 115 µM; activity, negative = inhibition: at the top concentration.
Single-stranded DNA cytosine deaminase (Homo sapiens), sequence (Q9GZX7 whole entry, looked up): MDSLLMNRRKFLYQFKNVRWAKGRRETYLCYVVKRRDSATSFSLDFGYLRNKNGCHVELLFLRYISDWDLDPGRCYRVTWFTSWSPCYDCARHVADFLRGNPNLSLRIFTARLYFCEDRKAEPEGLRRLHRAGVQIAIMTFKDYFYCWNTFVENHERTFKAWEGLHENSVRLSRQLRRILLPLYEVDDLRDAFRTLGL
From the text: Assay Provider (PI) Patricia Gearhart Ph.D. National Institute on Aging National Institute of Health (NIH), Bethesda, MD Assay Provider (PI) Rahul Kohli Ph.D. Perelman School of Medicine University of Pennsylvania, Philadelphia, PA Activation-Induced Deaminase (AID) is a cytosine deaminase which converts cytosine into uracil within stretches of ssDNA. The presence of uracil in DNA initiates a cascade of mutagenic DNA repair to introduce point mutations and DNA double strand breaks. Specific targeting of AID to the immunoglobulin heavy chain loci (Igh) promotes mutagenesis in the antibody variable region for somatic hypermutation (SHM) or switch regions leading to class switch recombination (CSR). However, AID also plays a role in accumulating unnecessary mutations across the genome. Mis-targeting of AID results in the initiation of tumor development and leads to greater drug resistance among cancer cells when continually expressed. To identify an AID inhibitor, a small molecule library will be screened in collaboration with NCATS core facility at NIH. To confirm biological function, inhibitors will be examined in an in vitro murine B-cell activation assay and subsequent secondary validation screens. Top molecules will be further screened to identify inhibitory efficacy against a wild type primary splenocytes assay. Using these approaches, we hope to identify a small molecule with great efficacy and low toxicity for use as a molecular probe to further characterize AID's intricacies, or even as a therapeutic. A FRET based analysis of cytosine deamination, was developed to identify potential inhibitors of AID catalytic activity. This screen has two signal output, Read 1 evaluates the AID inhibition response. The second readout (Read 2) evaluates UDG response and is uses as a counterscreen to exclude false positive inhibitors. Inhibition in AID and inactivity in the UDG signal is the desired outcome for this assay.
PROTOCOL TABLE SEQUENCE No. (e.g., 1, 2, 3, etc.); […] (e.g., Cells, Incubation, Reagent, etc.); VALUE; DESCRIPTION 1a; Reagent; 3 uL; [4/3x] 1 uM AID/2.67 U/mL UDG 1b; Reagent; 3 uL; 2 U/mL UDG 1c; Reagent; 3 uL; 1 uM AID 2a; Compound; 46 nL; Follow-up plates (0.64 uM - 10 mM) 2b; Control; 46 nL; ATA (16.4 nM - 10 mM) 3; Time; 10 min; incubation at room temperature 4; Reagents; 1 uL; [4x] 250 nM DJC20 / 250 nM DJC23 [Substrate] 5; Time; 4 hr; incubation at room temperature 6; Reagent; 4 uL; [2x] 250 mM NaOH 7; Time; 15 sec; centrifuge at 1000 rpm 8; Time; 30 min; incubation at room temperature 9a; Detection; fluorescence (Read 1: AID); EnVision (PerkinElmer) plate reader, 540 excitation and 590 emission filters 9b; Detection; fluorescence (Read 2: UDG); EnVision (PerkinElmer) plate reader, 560 excitation and 665 emission filters NOTES (numbers refer to sequence above) 1a; Reagents were dispensed in a medium-binding black solid-bottom Greiner plates (789176F) using a BioRptr liquid dispenser. Dispense 3 uL of [4/3x] 1 uM AID (provided by Kohli lab) and [4/3x] 2 U/mL UDG (NEB M0280L) into columns 1, 2, 5 to 48. 1b; Dispense 3 uL of [4/3x] 2 U/mL UDG into column 3. 1c; Dispense 3 uL of [4/3x] 1 uM AID into column 4. 2a; Compound ([…] [uM]: 0.64; 3.2; 16; 80; 400; 2,000; 10,000; 20,000) double pin-transferred (Dip Factor = 2) using the Kalypsys (Wako USA) pintool equipped with a 1536 pinhead for a final concentration range of 7.32 nM - 114 uM. 2b; 10 mM Aurintricarboxylic Acid (Sigma A1895) (ATA, 8-point, n = 2, 1:2.5 dilution in column 2) double pin-transferred (Dip Factor = 2) using the Kalypsys (Wako USA) pintool equipped with a 1536 pinhead for a [final] range of 186 nM - 114 uM. 3; Room temperature incubation. 4; Dispense 1 uL of substrate mixture from the Kohli lab [4x] […] DJC20 and [4x] 250 nM DJC23 into columns 1 to 48 . 5; Room temperature incubation. 6; Dispense 4 uL of […] [2x] 250 mM NaOH into columns 1 to 48. 7; Centrifugation step to remove bubbles. […]
% is scaled to controls: 0 for no effect and ±100 for the full control effect; potency is read from the fitted curve at half-maximal effect.

activity, negative = inhibition, inactive:
Cc1ccc2nc(Cl)c3cc(C(=O)N4CCCC(C)C4)sc3c2c1 (stereo not given) -2.34%
CCc1ccc(S(=O)(=O)c2cnc3ccc(OC)cc3c2N2CCCC(C)C2)cc1 (stereo not given) -7.45%
CCc1nnc2c(N3CCN(c4cccc(C)c4)C(C)C3)nc3ccccc3n12 (stereo not given) -18.2%
COc1ccc(-c2nc(CSCC(=O)N3CCN(c4cccc(C)c4C)CC3)c(C)o2)cc1OC -11%
Cc1ccc(C)c(CN2C(=O)c3ccccc3S(=O)c3ccc(C(=O)N4CCC(C)CC4)cc32)c1 (stereo not given) -10.6%
CCc1ccc(CNC(=O)c2ccc(CSc3nc4ccncc4n3Cc3ccccc3)cc2)cc1 4.54%
CCc1nc(Nc2ccc(F)c(Cl)c2)c2c3c(sc2n1)CCCC3 2.84%
CCc1cccc(-n2c(C)nc3c(cnn3-c3ccc(C)c(C)c3)c2=O)c1 -7.64%
CCn1nc(C)c2c(-c3ccccc3)cc(=O)n(C(C)C(=O)NCc3ccccc3OC)c21 (stereo not given) -20.2%
CCOC(=O)c1ccc(NC(=O)CC2Nc3cccc4cccc(c34)NC2=O)cc1 (stereo not given) -7.25%
CCOc1ccc(-c2nn(-c3ccccc3)cc2C2NC(=O)NC(C)=C2C(=O)OC(C)C)cc1 (stereo not given) -5.41%
COc1ccc(-n2cc(-c3ccccc3)c3c(NC4CCCC4)ncnc32)cc1 -13.8%
COc1ccc(-n2c(-c3ccc(C)cc3)cc3c2CC(C)(C)CC3=O)c(OC)c1 -15.8%
CCOC(=O)C1=C(CN2CCN(c3ccccc3F)CC2)NC(=O)NC1c1ccc(Cl)cc1 (stereo not given) -9.34%
CCOc1ccc(CNCc2c(C(=O)O)n(Cc3ccccc3F)c3cc(OC)ccc23)cc1 1.08%
CCn1cc(C(=O)NCCCOC(C)C)c(=O)c2cc(S(=O)(=O)N(C)C3CCCCC3)ccc21 -14.5%
CCOC(=O)C1=C(CN(CC)Cc2ccccc2)NC(=O)NC1c1ccc(OC(C)C)cc1 (stereo not given) -13.7%
Cc1cccc(N2CCN(C(=O)C3CCN(c4ncnc5c4nc4n5CCCCC4)CC3)CC2)c1C -17.9%
COc1cccc(-n2c(-c3cccc(F)c3)nc3c(cnn3-c3ccc(C)cc3)c2=O)c1 -15.5%
CCN(C(=O)Cn1c(SCC(=O)Nc2ccc(OC)cc2)nc2ccccc21)c1cccc(C)c1 -22%
CCCCn1c(CNC(=O)C23CC4CC(CC(C4)C2)C3)nnc1SCC(=O)Nc1ccc(C)cc1 -19.3%
Cc1cc2c(cc3c(SCc4cccc(Cl)c4)nnc(C)n32)o1 0.875%
CCN(CC)CCNC(=O)c1ccc2c(=O)n3nc(Nc4ccccc4)sc3nc2c1 -15.6%
COc1ccc(C(=O)Nc2nc3n(n2)C(c2ccc(Cl)cc2)C=C(c2ccccc2)N3)cc1OC (stereo not given) -25.4%
COc1ccc(C(C)=O)cc1CSc1nc(NCCc2ccccc2)c2ccccc2n1 -11%
O=C(NCCn1cc(SCc2cccc(F)c2)c2ccccc21)c1cccc(C(F)(F)F)c1 2.49%
COc1ccccc1C(=O)Nc1ccc(C(=O)OCc2cc(=O)n3nc(C)sc3n2)cc1 2.56%
COc1ccc2c(c1)Cc1sc(NC(=O)c3cccc(C)c3)nc1-2 -15.7%
CCc1ccc(NS(=O)(=O)c2ccc3oc(=O)c4ncn(CC)c4c3c2)cc1 -15.8%
Cc1cccc(N2CCN(C(=O)CS(=O)(=O)Cc3nc(-c4ccccc4C)oc3C)CC2C)c1 (stereo not given) 2.05%
Clc1ccc(-c2noc3ncnc(NCCCN4CCN(c5ccccc5)CC4)c23)cc1 0.554%
Cc1ccc(C(=O)c2cn(Cc3cc(C)ccc3C)c3nc(C)ccc3c2=O)cc1 -26.6%
Cc1ccc(S(=O)(=O)Nc2nc3n(n2)C(c2ccccc2Cl)C=C(c2ccccc2)N3)cc1 (stereo not given) -17.4%
Cc1cccc(CCNc2ncnc3onc(-c4ccc(Cl)cc4)c23)c1 2.28%
COc1ccccc1CNC(=O)c1cnn2c(C)c(Cc3ccc(F)cc3)c(C)nc12 -10.8%
CN(c1ncnc2onc(-c3cccc(Cl)c3)c12)C1CCCCC1 -20.3%
COc1ccc(CCN2CCC(CNC(=O)c3cnn(-c4ccccc4)c3C3CCN(C(=O)OC(C)(C)C)CC3)CC2)cc1 -15%
Cc1ccccc1CSc1nc2nc(C)c(Cc3ccccc3)c(C)n2n1 -17.8%
CCN(CC)C(=O)CSc1nc(-c2ccccc2F)nc2c1Cc1c(CO)cnc(C)c1O2 -20.7%
COc1ccccc1C(=O)NCCn1cc(SCc2ccccc2Cl)c2ccccc21 -0.695%
CCCCN(CC)CCCNC(=O)c1cn(CC)c2ccc(S(=O)(=O)N3CCc4ccccc4C3)cc2c1=O -21.8%

Potency, active:
N#C/C(=C\c1ccc(-c2cc(Cl)ccc2Cl)o1)C(=O)Nc1ccccc1C(=O)O 28.2 µM
Cc1ccc(NC(=O)CSc2ncc(S(=O)(=O)c3ccc(C(C)C)cc3)c(=O)[nH]2)cc1C 31.6 µM
CC(C)c1ccc(NC(=O)c2ccc3c(O)c(S(=O)(=O)c4ccccc4)c(=O)[nH]c3c2)cc1 31.6 µM
CCOC(=O)c1ccc(-n2c(N)c(C(=O)OC)c3nc4ccccc4nc32)cc1 25.1 µM
